Compounds with a hit are over-represented: about 1.3% of the library has one in this group of screens.
GRK2 aptamer HTS: inhibitors of human GRK2 displacing RNA aptamer. P25098. bead flow cytometry, FAM-aptamer displacement from GRK2. inhibition of aptamer binding, % at 10 µM. 0.59% of 330,000 active;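 active means inhibition of aptamer binding above 40%, roughly 3 SD of noise, on plates passing a quality check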;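 further: median bead fluorescence of bound FAM aptamer so fluorescent compounds give negative values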
A1 inh: inhibitors of the anti-apoptotic protein A1, read as caspase activation; MEF A1-2A-BIM cells, Caspase-Glo 3/7 luminescence, 3 h; percent of clofoctol response, vehicle zero; caspase activation, % (concentration not given with the values); 0.066% of 330,000 active; AID 2462;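 active means over half of replicate activation scores above 10%, or exactly half above 10 with the replicate mean above 10; inconclusive means replicate mean below 10 yet half the replicates above 10; inactive means over half of replicates below 10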
VLA-4 inh: inhibition in a human VLA-4 binding assay. 0.2% of 330,000 active. VLA-4 expressing cells, ligand binding flow cytometry. inhibition, % (about 7 µM as worked out from the volumes in the protocol); in the data active means inhibition above about 50%
Target sequence (P13612 whole entry, looked up): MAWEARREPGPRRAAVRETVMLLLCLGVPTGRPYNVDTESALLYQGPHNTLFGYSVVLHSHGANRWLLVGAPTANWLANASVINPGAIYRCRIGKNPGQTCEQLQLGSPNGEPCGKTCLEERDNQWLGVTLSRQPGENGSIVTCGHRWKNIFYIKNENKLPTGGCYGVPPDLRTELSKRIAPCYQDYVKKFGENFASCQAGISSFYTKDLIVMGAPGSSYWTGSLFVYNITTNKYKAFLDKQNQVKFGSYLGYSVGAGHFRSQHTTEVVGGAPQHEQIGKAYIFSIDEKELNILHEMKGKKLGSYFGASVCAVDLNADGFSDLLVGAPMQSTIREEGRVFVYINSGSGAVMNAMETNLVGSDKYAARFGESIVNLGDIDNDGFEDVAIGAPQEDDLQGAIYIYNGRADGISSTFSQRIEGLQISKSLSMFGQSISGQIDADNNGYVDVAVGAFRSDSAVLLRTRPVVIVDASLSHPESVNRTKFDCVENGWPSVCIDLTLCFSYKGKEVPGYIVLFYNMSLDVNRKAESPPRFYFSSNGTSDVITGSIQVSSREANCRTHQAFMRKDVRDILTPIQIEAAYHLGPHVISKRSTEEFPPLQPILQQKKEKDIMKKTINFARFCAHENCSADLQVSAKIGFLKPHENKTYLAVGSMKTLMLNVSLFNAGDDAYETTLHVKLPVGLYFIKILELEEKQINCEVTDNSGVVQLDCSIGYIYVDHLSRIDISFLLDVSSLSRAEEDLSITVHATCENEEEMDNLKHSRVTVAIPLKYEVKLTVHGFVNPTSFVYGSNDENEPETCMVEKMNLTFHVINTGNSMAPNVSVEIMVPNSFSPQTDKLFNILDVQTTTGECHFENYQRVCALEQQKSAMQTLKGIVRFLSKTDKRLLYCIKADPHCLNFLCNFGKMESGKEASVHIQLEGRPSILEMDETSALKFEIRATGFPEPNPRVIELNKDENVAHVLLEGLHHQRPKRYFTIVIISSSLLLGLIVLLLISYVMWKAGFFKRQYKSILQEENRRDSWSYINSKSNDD
NTR1 ag: NTR1 (human) agonism; P30989; NTR1-U2OS beta-arrestin-GFP spot imaging, agonist mode; activation, % at 20 µM; 0.17% of 330,000 active; AID 493036;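 active means activation at or above 40% of the spot to cytoplasm intensity ratio, with at least 20 cells analyzed; inconclusive means wells under 20 cells, flagged as cytotoxic or low count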;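 further: 0% = DMSO without peptide and 100% = 100 nM NTR1 peptide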
Beta2AR agonist: activates human beta-2 adrenergic receptor causing internalization; Am2.2-beta2AR cells, FAP receptor internalization, flow cytometry; AID 504454; response, % (test concentration not listed); 0.43% of 340,000 active; P07550;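 active means response above a set limit, near 3 SD of response in nonfluorescent compounds, cut at about 42% in these data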
NTR1 ag conf: NTR1 (human) agonism, confirmed. shares compounds with NTR1 ag. NTR1-U2OS beta-arrestin-GFP translocation imaging. activation, % at 20 µM. 38% of 480 active;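 active means mean activation at 20 µM of at least 40%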;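 further: 0% = DMSO without peptide and 100% = 100 nM NTR1 peptide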
* = called active by the depositor; i = inactive; ? = inconclusive; / = no result given.

SMILES	GRK2 aptamer HTS	A1 inh	VLA-4 inh	NTR1 ag	Beta2AR agonist	NTR1 ag conf
CCn1c(=O)cc(OCC(=O)NCCCN2CCCC2=O)c2ccccc21	10	0	-4	1	6	/
O=C(NC(=S)Nc1nc2c(s1)CSc1ccccc1-2)c1ccccc1	6	1	2	62*	1	1
CCOC(=O)c1cc(-c2ccccc2)sc1NC(=O)CSc1nnc(N)s1	1	1	8	17	-7	/
CC(=O)/C=C/n1c(=S)oc2ccccc21	1	2	-22	/	/	/
CNC(=O)C(=O)Nc1ccc(C)cc1C	0	-1	5	0	-2	/
COC(=O)CC1C(=O)NCCN1C(=S)Nc1ccc(F)cc1 (stereo unspecified)	1	-1	4	1	8	/
C[C@@H]1C(=O)OC[C@H]1NC(=O)OCc1ccccc1	0	1	26	-2	4	/
Cc1ccc(O)c(-c2cc(-c3cccc(Br)c3)n[nH]2)c1	0	2	18	54*	1	21
O=C(CC1Nc2ccccc2NC1=O)Nc1cc(Cl)cc(Cl)c1 (stereo unspecified)	0	0	6	73*	5	54*
COc1ccccc1N1CCN(S(=O)(=O)c2ccc3c(c2)NC(=O)C(C)S3)CC1 (stereo unspecified)	2	0	-7	2	5	/
C=CCn1c(=NC(=O)c2cccc(N3C(=O)CCC3=O)c2)sc2cccc(OC)c21	1	0	-2	47*	26	54*
O=C(N[C@@H](Cc1ccccc1)C(=O)OCc1ccccc1)c1nc[nH]c1C(=O)N1CCc2ccccc2C1	0	-1	-16	48*	30	10
CCc1ccc(-c2cn(-c3nc(C)cc(C)n3)c(=N)o2)cc1	0	0	-1	46*	9	32
COc1ccc(C(C)=O)cc1COC(=O)CCNS(=O)(=O)c1ccc(C)cc1	0	-1	21	1	-3	/
CSc1ccc(CN(C)CC(=O)NC(=O)NCCC2=CCCCC2)cc1	1	-1	5	3	-8	/
CC(C)C(=O)N1CCN(c2ccccc2NC(=S)NC(=O)Cc2ccccc2)CC1	3	0	-2	6	17	/
N#C/C(=C\c1cn[nH]c1-c1ccc(Cl)cc1)C(=O)NCc1ccccc1	1	1	10	43*	14	9
COc1cc(N/N=C(\C)c2ccc(O)c(C)c2)nc(-c2ccccc2)n1	2	0	12	53*	5	20
Cc1ccc(N2CCN(C(=S)Nc3ccccc3C)CC2)cc1	2	?	3	-1	-3	/
COc1cc(/C=C2\C(=O)ON=C2c2ccc(Cl)cc2)ccc1O	14	0	-6	49*	26	81*
Cc1ccc(-c2ccc(/C=C3\C(=O)ON=C3c3ccccc3)o2)c([N+](=O)[O-])c1	0	1	42	100*	18	85*
Clc1ccc(CN2CCc3c([nH]c4ccccc34)C2)cc1Cl	0	0	1	65*	19	1
Cc1ccc(Sc2ncccc2C(=O)NCC(c2ccc(F)cc2)N2CCOCC2)cc1C (stereo unspecified)	0	1	15	-1	2	/
Cc1cccc(NC(=O)CN2CCN(C(=O)C3CCCO3)CC2)c1C (stereo unspecified)	0	1	-15	0	0	/
CCCOc1ccc(/C(CC)=N/NC(=O)C2(C)CC2(Br)Br)cc1 (stereo unspecified)	0	1	-2	42*	2	24
SMILES	GRK2 aptamer HTS	A1 inh	VLA-4 inh	NTR1 ag	Beta2AR agonist	NTR1 ag conf
N#C/C(=C/c1cn(-c2ccccc2)nc1-c1cccc(OCc2ccccc2)c1)C(=O)NCCCn1ccnc1	0	0	13	12	13	/
COCCCn1c(SCc2cccc(C(F)(F)F)c2)nc2cc(OC)c(OC)cc2c1=N	2	0	10	60*	0	10
O=C(Nc1ccc(N2CCCC2)cc1)c1ccc(Cl)cc1Cl	0	-2	0	-2	0	/
COC(=O)CSc1nc(N)c2c3c(sc2n1)C(c1ccccc1)SC(c1ccccc1)C3 (stereo unspecified)	7	16*	-13	50*	-19	32
O=C(CSc1nc2ccc([N+](=O)[O-])cc2[nH]1)c1ccc2ccccc2c1	5	-1	6	44*	9	3
CC(C)C[C@@H](CO)N(Cc1ccccc1)S(=O)(=O)N(Cc1ccccc1)[C@H](CO)CC(C)C	2	2	7	50*	7	19
COC(=O)/C=C/c1cccc([C@H]2[C@@H]3C=CC[C@@H](C)[C@@H]3C(=O)N2Cc2ccccc2)c1	0	/	/	3	9	/
O=C(NNc1c2ccccc2nc2ccccc12)c1ccccc1O	0	-1	0	50*	53*	3
Cc1ccccc1C(=O)N1CCC(C(=O)Nc2ccc(F)cc2)CC1	1	-2	-7	-2	0	/
O=C(NCCc1ccccc1)c1ccc(NC(=O)c2cccnc2)cc1	1	0	-3	0	0	/
C[C@H](NC(=O)c1[nH]cnc1C(=O)Nc1ccc(Cl)cc1)C(=O)OC(C)(C)C	2	2	30	41*	-2	29
Cc1ccc(-c2nc3cccnc3o2)cc1NC(=O)COc1ccc(Cl)cc1C	0	1	-17	6	-13	/
Cc1cccc(OCC(=O)NCC(=O)N/N=C/c2ccc(O)cc2O)c1	2	0	11	40*	11	30
Cc1c(NC(=O)OCCNC(=O)Nc2ccccc2)sc(=S)n1C	0	?	-5	0	-13	/
O=C(/C=C/c1c(F)cccc1Cl)c1ccc(O)cc1	3	0	25	63*	12	5
CC(C)S(=O)(=O)c1csc(NC(=O)Nc2cc(Cl)ccc2Cl)c1Cl	2	1	17	42*	-1	12
COc1ccc(C2CC(c3ccccc3)=NN2c2ccc(C(N)=O)cc2)cc1 (stereo unspecified)	0	0	-3	41*	2	20
